Source: PubChem BioAssay
Many of the other results were omitted from the sample, so hits are more common in it than they were.
12-LOX inh: Primary qHTS assay for inhibitors of human arachidonate 12S-lipoxygenase (ALOX12): Round 2. Polyunsaturated fatty acid lipoxygenase ALOX12 (Homo sapiens), P18054. purified 12hLO, xylenol orange hydroperoxide absorbance. Potency, µM (doses to about 108 µM), for the others: at the top dose activity change, negative = inhibition, most hits filed as inhibitors. 580,000 tested, 1.1% active; also: potency is read from the fitted curve at half-maximal effect
Target sequence (P18054 whole entry, looked up): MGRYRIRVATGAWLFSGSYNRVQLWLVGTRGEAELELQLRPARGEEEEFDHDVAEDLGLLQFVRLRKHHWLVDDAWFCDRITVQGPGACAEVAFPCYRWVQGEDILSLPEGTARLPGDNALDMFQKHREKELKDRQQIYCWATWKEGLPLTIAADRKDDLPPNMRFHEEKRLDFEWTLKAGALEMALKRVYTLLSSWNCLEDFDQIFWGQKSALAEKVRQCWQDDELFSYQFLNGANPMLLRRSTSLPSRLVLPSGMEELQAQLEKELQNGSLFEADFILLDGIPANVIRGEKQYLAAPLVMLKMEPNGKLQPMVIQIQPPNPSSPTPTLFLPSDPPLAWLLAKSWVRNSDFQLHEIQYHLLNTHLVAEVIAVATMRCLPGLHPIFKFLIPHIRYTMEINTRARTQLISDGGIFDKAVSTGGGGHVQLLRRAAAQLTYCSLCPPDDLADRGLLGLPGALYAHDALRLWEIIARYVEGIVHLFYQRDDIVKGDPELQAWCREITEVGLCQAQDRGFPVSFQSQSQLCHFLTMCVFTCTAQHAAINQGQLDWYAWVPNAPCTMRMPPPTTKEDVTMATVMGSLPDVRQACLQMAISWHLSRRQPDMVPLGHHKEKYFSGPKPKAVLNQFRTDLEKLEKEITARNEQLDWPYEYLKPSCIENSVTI
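Purified human 12hLO at 150 nM in 25 mM Hepes, 0.01% Triton X-100, pH 7.0, preincubated 15 min at room temperature with compound. Reaction started with 40 uM arachidonic acid, 30 min at room temperature. Hydroperoxide measured by Fe-xylenol orange, 573/405 nm absorbance ratio.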
HT1080 IDH1KD tx: qHTS for induction of synthetic lethality in tumor cells producing 2HG: qHTS for the HT-1080-IDH1KD cell line. HT-1080 IDH1 knockdown viability, ATP luminescence, 48 h. Potency, µM (highest dose often 46.1 µM), for the others: at the top dose activity, negative = toxicity, usual class: cytotoxic. 360,000 tested, 2% active;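 also: potency is read from the fitted curve at half-maximal effect; 0% = DMSO wells and -100% = cell-free medium wells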
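HT-1080-IDH1KD cells (IDH1 knocked down), 750/well in RPMI with 5% FBS, treated with compound 48 h at 37 degrees C. Viability by CellTiter-Glo luminescence, normalised to DMSO and no-cell wells; concentration-response curves classed.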
IL1B secr inh: qHTS for Inhibitors of Inflammasome Signaling: IL-1-beta AlphaLISA Primary Screen. 360,000 tested, 4.7% active. AID 743279, 2014. THP-1 LPS/ATP IL-1B secretion, AlphaLISA, 16 h; stronger effect = lower value. activity change, % at 57.5 µM; in the data active = activity change below about -50%; inconclusive = mostly about -30% to -49%
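THP-1 cells pretreated 1 hr with compounds (up to 57.5 uM final), then stimulated with LPS (250 ng/mL final) plus ATP (1.25 mM final); secreted IL-1B measured by AlphaLISA after 16 hr, decreased signal indicating inhibition.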
HT1080-NT tox: qHTS for induction of synthetic lethality in tumor cells producing 2HG: qHTS for the HT-1080-NT fibrosarcoma cell line | Potency, µM (top dose mostly 46.1 µM), for inactives: at the highest dose activity, negative = less viability, actives largely listed as cytotoxic | HT-1080-NT fibrosarcoma viability, CellTiter-Glo ATP luminescence, 48 h | 360,000 tested, 1.6% active;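 also: NT is the 2HG producing partner of a matched IDH1 knockdown line; potency is read from the fitted curve at half-maximal effect; 0% = DMSO-treated cells and -100% = media-only wells without cells; nearly all actives have a fitted effect of over 55% in size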
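Toxicity toward the 2HG-producing NT line was scored as %Activity, normalised to DMSO and no-cell wells, from CellTiter-Glo luminescence after 48 hours' treatment.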
TDP1 cell CPT: qHTS for Inhibitors of human tyrosyl-DNA phosphodiesterase 1 (TDP1): qHTS in cells in presence of CPT; chicken DT40 Tdp1-/-;hTDP1 cells + 20 nM CPT, ATP luminescence, 48 h; Potency, µM (titrated, usually from 46.2 µM), inactives show at the top dose activity change, negative = growth inhibition, hits mostly inhibitors; 420,000 tested, 12% active; also: potency is read from the fitted curve at half-maximal effect; nearly all actives have a fitted effect of over 55% in size
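Cell growth measured by CellTiter-Glo luminescence after a minimum 48 h, 37 C compound exposure with 20 nM CPT in Tdp1-knockout DT40 cells stably expressing hTDP1, seeded 400/well; qHTS titration format.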
TDP1 cell noCPT: qHTS for Inhibitors of human tyrosyl-DNA phosphodiesterase 1 (TDP1): qHTS in cells in absence of CPT. Potency, µM (highest dose often 46.2 µM), without a hit: at the highest dose activity change, negative = growth inhibition, hits mostly inhibitors. DT40 Tdp1-/- hTDP1 cells, no CPT, ATP luminescence, 48 h. AID 686978, 2013. 420,000 tested, 15% active; also: potency is read from the fitted curve at half-maximal effect; nearly all actives have a fitted effect of over 55% in size
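A cellular qHTS used chicken DT40 cells lacking endogenous Tdp1 but carrying stably transfected human TDP1. Compounds were applied without camptothecin, and cell growth kinetics were judged by ATP-dependent luminescence after ≥48 hr.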
Numbers without * were called inactive; ? = inconclusive; / = not tested or not shown; [ ] = remark or other dose. Unless noted, calls follow the shape of the dose curve; as a rule, active = well fitted curve in the direction sought with a large enough effect; inconclusive = small, poorly fitted or top-dose-only effect, or another doubt; inactive = no such curve, though single readings can be large; an effect the other way counts as inactive or inconclusive. Unless noted, % is scaled to controls: 0 for no effect and ±100 for the full control effect.

SMILES | 12-LOX inh | HT1080 IDH1KD tx | IL1B secr inh | HT1080-NT tox | TDP1 cell CPT | TDP1 cell noCPT
Cc1ccccc1-c1cncnc1Nc1ccc(F)cc1 | -14.2% | / | / | / | -28.6% | -24.3%
COc1ccc(/C=C/C(=O)Nc2ccc(C)c(S(=O)(=O)N3CCOCC3)c2)cc1 | -8.2% | 20.6µM* | -25.1 | ? | ? | 18.4µM*
Cc1cc(O)c(C(C)C)cc1N=Cc1ccccc1[N+](=O)[O-] | ? | 16.4µM* | -14.8 | ? | 5.17µM* | 3.26µM*
C=CCn1c(C)cc(C(=O)COc2ccc(C)nc2[N+](=O)[O-])c1C | 2.5% | ? | 11.8 | ? | ? | 20.6µM*
CN(C)CCCN(C(=O)c1cc2ccccc2oc1=O)c1nc2ccc(F)cc2s1 | ? | 10.2% | 0.0 | -4.2% | -20.4% | ?
COc1ccc(CCNC(=O)CSc2ccc3ccccc3c2)cc1OC | ? | 2.3% | 2.3 | 0.9% | ? | ?
COCCNc1nc(-c2c(C)noc2C)nc2ccccc12 | -13.7% | / | / | / | -22.4% | -16.7%
CCOCCCNC(=O)c1c(NC(=O)c2nc(SCC)ncc2Cl)sc2c1CCCC2 | / | / | / | / | ? | 10µM*
CC(=O)C1=CCC(c2ccc(Cl)c(Cl)c2)N(S(=O)(=O)c2ccc(C)cc2)C1 (stereo not given) | -10.3% | ? | -83.8* | ? | ? | 14.6µM*
COCCN1C(=O)c2ccccc2C(C(=O)Nc2ccc(C)cn2)C12CCCCC2 (stereo not given) | 31.9% | / | / | / | / | /
Clc1ccc(CN(Cc2ccccc2)C(c2cccs2)c2nnnn2C2CCCC2)cc1 (stereo not given) | 0.0% | -16.9% | -14.0 | -16.2% | 14.6µM* | 14.6µM*
CN(C)c1ccc(CN2CCC3(C2)NC(=O)c2ccccc2CO3)cc1 (stereo not given) | 33.6% | / | / | / | / | /
O=C(c1ccc2c(c1)OCO2)N1CCn2c(nnc2-c2ccc(Cl)cc2)C1 | 2.7%[6.33 µM] | / | / | / | / | /
C[C@H]1[C@@H](NS(=O)(=O)c2ccc([N+](=O)[O-])cc2)CC[C@@]23CCCN2C(=O)CCC[C@@H]13 | 15.8% | / | / | / | / | /
NC1=Nc2cccc3cccc1c23 | -5.4% | ? | -65.3* | ? | ? | 16.4µM*
COC[C@@H]1[C@H](C(=O)N2CCc3ccccc32)CCC(=O)N1C | 47.6% | / | / | / | / | /
NC(=O)c1nnn([C@H]2C[C@H]3C(=O)N4CC[C@H](SCc5ccc(F)cc5)C[C@H]4C(=O)N3C2)c1C(N)=O | -12.6% | / | / | / | / | /
Cc1cc(C(=O)Cn2nc(C(=O)O)c3ccccc3c2=O)c(C)n1CCc1ccc(F)cc1 | ? | ? | -4.8 | -10.6% | 16.4µM* | ?
COc1ccc(NC(=O)c2[nH]c(C)c(C(C)=O)c2C)cc1Cl | -4.3% | -14.5% | -8.1 | -16.4% | 2.06µM* | ?
O=C(Nc1ccc2nc(SCc3cccc4ccccc34)sc2c1)c1ccc(Cl)cc1 | 28.2µM* | / | / | / | / | /
Cc1cccc(N=Cc2ccccc2[N+](=O)[O-])c1 | 7.2% | / | / | / | / | /
COc1ccc(NS(=O)(=O)c2cccc(C(=O)OCC(=O)N3CCN(c4ccc(OC)cc4)CC3)c2)cc1 | / | -20.2% | -10.9 | -4.2% | 13µM* | 13µM*
CN(CC(=O)NC1(C)CCS(=O)(=O)C1)Cc1ccc(Cl)cc1Cl (stereo not given) | -34.0% | / | / | / | / | /
COc1ccccc1C(=O)NCC(c1cccs1)N1CCc2ccccc21 (stereo not given) | -6.3% | -15.0% | -0.6 | -1.0% | 20.6µM* | 18.4µM*
COCCn1c2c(c(=O)n1-c1ccccc1)CCN(C(=O)c1cc3ccccc3[nH]1)C2 | -2.2%[176 µM] | / | / | / | / | /
